Assay results taken from PubChem BioAssay (NCATS).
Values joined by “and” are separate entries in the source; they are usually repeats but may differ in a detail not shown here. Identical values can stand only once. Results filed as inconclusive are left out. Entries that show only a call come without a potency. Active and inactive are the calls of the source. Unless noted, the call rests on the fitted dose curve; in most records, active means well fitted curve in the direction sought with a large enough effect; inconclusive means small, poorly fitted or top-dose-only effect, or another doubt; inactive means no such curve, though single readings can be large; an effect the other way counts as inactive or inconclusive.

Legend:
[1] = qHTS assay for environmental chemicals that activate the Aryl hydrocarbon Receptor (AhR) signaling pathway (AID 651777); settings: 1A2-DRE human hepatoma cells, luciferase, 24 h; stronger effect = higher value; further: nearly all actives have a fitted effect of over 15% in size
In short: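 Induction of CYP1A2 transcription through AhR is detected by luciferase in 1A2-DRE hepatoma cells. Compounds or DMSO act for 24 hr at 37 C before a 30 min One-Glo step at room temperature.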

[2] = target: Peroxisome proliferator-activated receptor alpha (Homo sapiens) (UniProt Q07869); experiment: qHTS assay for small molecule agonists of the peroxisome proliferator-activated receptor alpha (PPARalpha) signaling pathway (AID 651778); settings: PathHunter PPARalpha complementation, chemiluminescence, 6 h; stronger effect = higher value
Chain of Peroxisome proliferator-activated receptor alpha (Homo sapiens) (Q07869 whole entry, looked up): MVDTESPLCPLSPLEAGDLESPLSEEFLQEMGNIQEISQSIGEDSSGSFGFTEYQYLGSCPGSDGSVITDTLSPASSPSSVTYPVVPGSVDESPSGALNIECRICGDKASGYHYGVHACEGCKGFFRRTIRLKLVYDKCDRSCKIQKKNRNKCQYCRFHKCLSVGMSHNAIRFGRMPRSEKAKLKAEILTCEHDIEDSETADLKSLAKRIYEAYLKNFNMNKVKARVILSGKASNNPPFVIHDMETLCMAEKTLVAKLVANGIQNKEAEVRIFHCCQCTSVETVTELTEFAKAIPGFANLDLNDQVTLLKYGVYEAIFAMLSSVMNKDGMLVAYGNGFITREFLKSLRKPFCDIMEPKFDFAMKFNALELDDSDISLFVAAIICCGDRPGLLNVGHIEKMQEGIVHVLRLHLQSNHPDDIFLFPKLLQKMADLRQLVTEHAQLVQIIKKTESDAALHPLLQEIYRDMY
In short: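 Chemiluminescence from complemented enzyme reported PPARalpha activation in cells after 6 hr of compound treatment at 37 C. The detection reagent was incubated for 60 min at room temperature, and compounds were scored as agonists.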

[3] = target: Tyrosine-protein kinase Yes (Homo sapiens) (UniProt P07947); experiment: qHTS for small molecule inhibitors of Yes1 kinase: Primary Screen (AID 686947); settings: Yes1 kinase biochemical qHTS inhibition; series mostly up to 76.9 µM; further: nearly all actives have a fitted effect of over 60% in size; further: potency means the concentration at half of the fitted maximal effect
Chain of Tyrosine-protein kinase Yes (Homo sapiens) (P07947 whole entry, looked up): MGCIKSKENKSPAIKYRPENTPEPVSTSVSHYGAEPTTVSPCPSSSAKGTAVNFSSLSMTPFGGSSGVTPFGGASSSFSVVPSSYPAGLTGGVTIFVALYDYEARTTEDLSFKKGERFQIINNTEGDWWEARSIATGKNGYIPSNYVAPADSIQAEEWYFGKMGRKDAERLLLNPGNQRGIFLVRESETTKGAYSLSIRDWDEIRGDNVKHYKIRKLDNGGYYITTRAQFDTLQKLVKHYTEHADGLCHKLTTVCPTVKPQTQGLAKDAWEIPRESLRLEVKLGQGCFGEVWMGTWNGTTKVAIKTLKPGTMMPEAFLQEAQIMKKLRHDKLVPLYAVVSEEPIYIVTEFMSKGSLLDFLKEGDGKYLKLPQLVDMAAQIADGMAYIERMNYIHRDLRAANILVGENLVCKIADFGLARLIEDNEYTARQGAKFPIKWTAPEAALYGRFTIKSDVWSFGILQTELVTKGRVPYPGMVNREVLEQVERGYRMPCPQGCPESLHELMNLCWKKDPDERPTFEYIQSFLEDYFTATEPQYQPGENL
In short: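 ADP-Glo luminescence reports ADP formed by 4 nM Yes1 phosphorylating poly(E4Y) (0.3 mg/mL) with 0.1 mM ATP for 60 min at room temperature, following 20 min compound preincubation; normalised between DMSO wells with and without enzyme.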

[4] = qHTS for small molecule inhibitors of Yes1 kinase: Counter Assay (AID 686950); settings: series mostly up to 76.9 µM;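 further: no kinase present so only ADP-Glo detection of a fixed ADP amount is tested; luminescence from ADP-Glo reporting ADP in a fixed ATP and ADP mixture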
In short: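 ADP-Glo luminescence read after a 60 min room-temperature incubation of compound with an ATP/ADP mix (0.08 mM/0.02 mM) and no kinase, following a 20 min compound preincubation. Signal scaled between ATP+ADP (max) and 0.1 mM ATP-only (min) wells; Tris pH 7.5, Mg2+, DTT.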

[5] = target: Arylsulfatase A (Homo sapiens) (UniProt P15289); experiment: qHTS screen for enhancers of Arylsulfatase A (ASA1): LOPAC Validation Assay (AID 720538); settings: ASA enzyme activity, LOPAC qHTS enhancer assay; series mostly up to 57.5 µM
Chain of Arylsulfatase A (Homo sapiens) (P15289 whole entry, looked up): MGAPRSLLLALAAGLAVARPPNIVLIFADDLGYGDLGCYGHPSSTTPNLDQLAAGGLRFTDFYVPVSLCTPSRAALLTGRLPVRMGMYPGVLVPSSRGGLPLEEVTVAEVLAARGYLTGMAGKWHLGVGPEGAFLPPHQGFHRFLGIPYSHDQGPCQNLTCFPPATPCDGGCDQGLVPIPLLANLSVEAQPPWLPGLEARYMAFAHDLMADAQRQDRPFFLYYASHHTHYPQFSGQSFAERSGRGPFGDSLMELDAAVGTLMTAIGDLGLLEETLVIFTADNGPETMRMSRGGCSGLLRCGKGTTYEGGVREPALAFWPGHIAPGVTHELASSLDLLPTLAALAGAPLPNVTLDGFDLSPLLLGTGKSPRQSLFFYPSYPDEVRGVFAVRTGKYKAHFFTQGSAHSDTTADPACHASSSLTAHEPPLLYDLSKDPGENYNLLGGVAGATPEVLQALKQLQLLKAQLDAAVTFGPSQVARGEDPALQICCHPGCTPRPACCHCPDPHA
In short: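 MLD patient fibroblasts (SV40, ASA-I179S), 1536-well; adhere 6 hrs; cpd 48h, 37 degree C, 5% CO2; pNCS 0.5mM final in lysis buffer, 14h RT; stop 1N NaOH final; fluor. Ex525/Em598.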

[6] = qHTS for compounds that reverse cellular toxicity of Amyloid beta (A-beta) peptide in yeast: LOPAC Validation Assay (AID 720559); settings: yeast expressing A-beta; series mostly up to 46.1 µM
In short: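 Medium dispensed, compounds pinned, A-beta yeast suspension added; plates held at 30 C for 48 hr; absorbance measured at 600 nm to gauge growth; values scaled between DMSO and FeCl3/clioquinol (equimolar) controls.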

[7] = qHTS for Activators of Parkin Expression: LOPAC Validation Assay (NLuc Reporter) (AID 720572); settings: Parkin promoter NanoLuc reporter cells, luminescence; series mostly up to 46.1 µM
In short: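 Compound effects on Parkin promoter activity were measured as NanoLuc luminescence after 24 h at 37 C. The neuronal reporter line also carried FLuc, which was read first. LOPAC compounds were tested at 7 concentrations, with normalization to DMSO (0%) and positive control (100%).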

[8] = qHTS for Activators of Parkin Expression: LOPAC Validation Assay (FLuc Reporter) (AID 720573); settings: Cell line, PRKN promoter firefly luciferase reporter, vehicle wells = 0, positive control = 100%; series mostly up to 46.1 µM
In short: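 Cells seeded, 24 h; compounds pinned, 7-pt dose response; 24 h at 37 C/5% CO2; volume reduced; FLuc reagent 10 min RT; luminescence read. Normalization: DMSO = 0, positive control = 100%.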

[9] = qHTS assay for small molecule agonists of the antioxidant response element (ARE) signaling pathway measured by Nrf2-dependant transcriptional activity (AID 720636; active means well fitted curve in the direction sought with a large enough effect in the repeat runs; an effect the other way counts as inactive or inconclusive;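 further: HepG2 cells with an ARE-driven luciferase reporter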); settings: ARE-luc HepG2, Nrf2 luciferase reporter, 16 h; series mostly up to 92.4 µM
In short: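 We exposed ARE-luc HepG2 cells, seeded in assay medium with 1% dialyzed FBS and allowed 6 hr to adhere, to test compounds overnight (16 hr, 37 C) before measuring luciferase with ONE-Glo.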

[10] = qHTS assay for small molecule agonists of the antioxidant response element (ARE) signaling pathway measured by Nrf2-dependant transcriptional activity - cell viability counter screen (AID 720653; active means well fitted curve in the direction sought with a large enough effect in the repeat runs; an effect the other way counts as inactive or inconclusive); settings: ARE-bla HepG2 viability, CellTiter-Glo ATP luminescence, 16 h; stronger effect = lower value
In short: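 Cytotoxicity counter screen: intracellular ATP quantified by CellTiter-Glo luminescence in the same ARE-bla HepG2 plates, after 16 h compound exposure and a 2 h beta-lactamase substrate step.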

[11] = target: T1, Hexokinase-4 (Homo sapiens) + Glucokinase regulatory protein (Homo sapiens) (UniProt P35557+Q14397); experiment: qHTS assay for inhibitors of recombinant human GCK-GKRP interaction: Diaphorase-coupled assay (AID 743205); settings: G6PDH/diaphorase resorufin fluorescence; series mostly up to 57.5 µM
T1 sequence (P35557 whole entry, looked up): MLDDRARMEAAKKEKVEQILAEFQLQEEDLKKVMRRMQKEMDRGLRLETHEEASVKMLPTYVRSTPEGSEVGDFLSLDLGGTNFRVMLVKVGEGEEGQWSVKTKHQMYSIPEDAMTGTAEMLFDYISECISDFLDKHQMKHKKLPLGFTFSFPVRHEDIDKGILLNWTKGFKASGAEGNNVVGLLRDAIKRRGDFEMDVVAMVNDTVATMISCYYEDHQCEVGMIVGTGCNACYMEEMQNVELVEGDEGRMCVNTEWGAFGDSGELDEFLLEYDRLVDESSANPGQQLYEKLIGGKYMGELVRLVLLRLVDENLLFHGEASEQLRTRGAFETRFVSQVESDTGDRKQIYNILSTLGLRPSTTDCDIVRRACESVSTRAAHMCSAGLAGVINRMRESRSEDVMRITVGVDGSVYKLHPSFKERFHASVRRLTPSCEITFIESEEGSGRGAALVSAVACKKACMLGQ
T1 sequence (Q14397 whole entry, looked up): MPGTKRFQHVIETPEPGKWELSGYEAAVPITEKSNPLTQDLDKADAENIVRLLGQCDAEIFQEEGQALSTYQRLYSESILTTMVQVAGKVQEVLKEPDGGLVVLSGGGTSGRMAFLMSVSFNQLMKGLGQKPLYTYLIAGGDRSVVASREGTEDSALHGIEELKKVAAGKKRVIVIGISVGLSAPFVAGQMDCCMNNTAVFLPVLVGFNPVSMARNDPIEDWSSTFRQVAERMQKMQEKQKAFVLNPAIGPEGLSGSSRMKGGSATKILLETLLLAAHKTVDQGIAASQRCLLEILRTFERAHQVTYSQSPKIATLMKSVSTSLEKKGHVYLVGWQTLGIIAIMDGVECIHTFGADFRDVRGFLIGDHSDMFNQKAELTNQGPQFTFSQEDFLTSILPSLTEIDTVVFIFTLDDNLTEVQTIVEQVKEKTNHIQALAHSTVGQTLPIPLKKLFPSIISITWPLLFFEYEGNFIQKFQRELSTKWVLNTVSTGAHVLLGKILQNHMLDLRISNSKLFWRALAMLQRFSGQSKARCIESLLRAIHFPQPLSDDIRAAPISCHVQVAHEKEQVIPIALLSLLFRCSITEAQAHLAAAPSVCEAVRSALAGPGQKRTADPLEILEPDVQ
In short: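 25 mM Hepes pH 7.6, 5 mM glucose, 0.4 mM ATP, 4 U/ml G6PDH; 10 nM each GST-GCK/FLAG-GKRP. Kinetic fluorescence read, 1/min × 30 min. Normalized: DMSO ± enzyme = max/min.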

[12] = target: T1, Hexokinase-4 (Homo sapiens) + Glucokinase regulatory protein (Homo sapiens); experiment: qHTS assay for inhibitors of recombinant human GCK-GKRP interaction: HTRF assay (AID 743207); settings: recombinant GCK-GKRP HTRF binding, 60 min, with sorbitol-6-phosphate; series mostly up to 57.5 µM
In short: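 5 nM GST-GCK + 5 nM FLAG-GKRP + 2 uM S6P, pH 7.1 buffer (25 mM Hepes, 2 mM MgCl2, 25 mM KCl, 1 mM DTT, Tween/BSA); pin-transferred cpd; anti-FLAG XL665/anti-GST K; 60 min RT; HTRF.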

[13] = qHTS Assay for Identifying Gametocytocidal Compounds (AID 743244); further: potency means the concentration at half of the fitted maximal effect;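 on max response: actives lower the fluorescent signal which means gametocytes are killed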; settings: P. falciparum 3D7 stage III-V gametocytes, alamarBlue, 72 h; max response: stronger effect = lower value
In short: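 Compounds are pinned into medium, gametocytes (stage III–V, 3D7, 20,000 cells/well) added, and plates held 72 h at 37 °C in 5% CO2. AlamarBlue follows for 24 h before fluorescence reading.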

[14] = qHTS assay for cell viability of HEK293 cells (AID 743288); settings: ATP luminescence (CellTiter-Glo), 18 h; max response: stronger effect = lower value; further: nearly all actives have a fitted effect of over 50% in size
In short: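 Viable-cell counts were inferred from luciferase-based ATP content in HEK293 cells seeded at 2,000/well, pre-incubated ≥5 h, then dosed with DMSO-solubilised compounds for 18 h at 37 C.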

[15] = qHTS assay for cell viability of the p53RE-bla HCT-116 cell line (AID 743292); settings: p53RE-bla HCT-116 viability, ATP luminescence, 16 h; series mostly up to 95 µM; further: nearly all actives have a fitted effect of over 55% in size
In short: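 In this qHTS counter-screen, metabolically competent p53RE-bla HCT-116 cells were counted via their ATP content. Compounds were applied for 16 h at 37 C and luciferase-coupled luminescence was measured.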

[16] = qHTS profiling for inhibitors of Plasmodium falciparum (3D7) proliferation (AID 743322; call rule not given here;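 further: infected erythrocytes exposed to compound for 72 h before lysis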); settings: P. falciparum 3D7 proliferation; at 28.7 µM (top of the series) unless noted
In short: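 Parasite DNA was quantified by SYBR Green I fluorescence (ex 485, em 535 nm) after overnight lysis in saponin/Triton buffer at room temperature. Cultures at 0.3% parasitemia and 2.5% hematocrit were first exposed to compound for 72 h at 37 C; signals were normalised to artemisinin (0.29 uM) and vehicle wells.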

[17] = qHTS profiling for inhibitors of Plasmodium falciparum (DD2) proliferation (AID 743323; call rule not given here); settings: lower = more inhibition; at 28.7 µM (top of the series) unless noted
In short: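 P. falciparum Dd2-infected erythrocytes (0.3% parasitemia, 2.5% hematocrit) exposed 72 h at 37 C, 5% CO2. Lysis with SYBR Green, overnight at room temperature, fluorescence 485/535 nm; normalized to 0.29 uM artemisinin and DMSO.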

| SMILES | activation [1] | max response [2] | Potency [3] | outcome [4] | outcome [5] | outcome [6] | Potency [7] | outcome [8] | outcome [9] | max response [10] | outcome [11] | outcome [12] | max response [13] | max response [14] | Potency [15] | remaining parasite growth % (stronger effect = lower value) [16] [%] | activity, percent of control [17] [%] | Potency [13] |
| --- | --- | --- | --- | --- | --- | --- | --- | --- | --- | --- | --- | --- | --- | --- | --- | --- | --- | --- |
| C[C@]12CCC(=O)C=C1CC[C@@H]1[C@@H]2[C@@H](O)C[C@@]2(C)[C@H]1CC[C@]2(O)C(=O)CO | -1.47% (inactive) | -0.295% (inactive) | inactive | inactive | inactive | inactive | inactive | inactive | inactive | -2.33% (inactive) | inactive | inactive | 5.84% (inactive) and 30.7% (inactive) | -17.5% (inactive) | inactive | 98.9 | 92.4 |  |
| Nc1ncnc2nc(-c3ccc(N4CCOCC4)nc3)cc(-c3cccc(Br)c3)c12 |  |  | 3.45 µM (active) | inactive | inactive | inactive |  |  |  |  |  |  | -13.8% (inactive) |  |  |  |  |  |
| NC[C@H](O)c1ccc(O)c(O)c1 | 0.207% (inactive) | -1.8% (inactive) |  |  | inactive |  |  |  | inactive | -7.71% (inactive) | inactive | inactive | 20.6% (inactive) and 26.6% (inactive) | -4.13% (inactive) | inactive |  |  |  |
| OCCn1cc(-c2cnc3nnn(Cc4ccc5ncccc5c4)c3n2)cn1 |  |  | inactive | inactive |  |  |  |  |  |  |  |  |  |  |  | 81.8 | 86.8 | 29.6 µM (active) |
| Cc1[nH]c(=O)c(C#N)cc1-c1ccncc1 | 0.896% (inactive) | 0.228% (inactive) |  |  | inactive; inhibitor; fitted 5.3582 uM | inactive | inactive | inactive | inactive | 11.3% (inactive) | inactive | inactive | -5.95% (inactive) and 11% (inactive) and 13.2% (inactive) | 7.32% (inactive) | inactive |  |  |  |
| O=NN(CCCl)C(=O)NCCCl | 0.58% (inactive) | -2.23% (inactive) |  |  |  | inactive | inactive | inactive | inactive | -0.208% (inactive) | inactive | inactive | 10.6% (inactive) and 5.39% (inactive) | -8.57% (inactive) | inactive |  |  |  |
| O=C1[C@H](Cc2ccc(O)cc2)N2C(=O)CCN(C(=O)NCc3ccccc3)[C@H]2CN1Cc1cccc2ccccc12 |  |  | inactive | inactive |  |  |  |  |  |  |  |  | -13% (inactive) |  |  | 32.3 | 43.6 |  |
| C[C@]12CC[C@H](O)CC1=CC[C@@H]1[C@H]2CC[C@]2(C)C(c3cccnc3)=CC[C@H]12 |  |  | inactive | inactive |  |  |  |  |  |  |  |  | -8.9% (inactive) |  |  | -0.476 | 1.24 |  |
